# Measured values: PubChem BioAssay (NCI)
# This is part of a sample that, as a whole, favours compounds with a hit. Of some 83,000 tested, about 20% had one in any assay.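 Negative percent growth values reflect cell death: -40 means 40% of the cells present at the start died, and -100 means all died.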 Values without a mark were called inactive. Activity calls are given as the source filed them. The calls were made as follows: active = growth percent below 10; inactive = the rest.
# System: MOLT-4 leukemia
# Assay: NCI-60 one-dose screen, 48 h (100 = growth as untreated, 0 = no growth, -100 = all killed)
# Settings: 10 µM unless noted
row,Compound,growth
1,COc1ccc2c(c1)C(=O)c1c-2c(=O)n(CCCCCCC(=O)NO)c2ccccc12,4.43% (active)
2,CCC(C)(C)C(=O)O[C@H]1C[C@@H](C)C=C2C=C[C@H](C)[C@H](CC[C@@H]3C[C@@H](O)CC(=O)O3)[C@H]21,72.8%
3,CCC1=C(c2ccc(OC)cc2)C(C)(C)Oc2c1ccc(O)c2CN1CCCC1,14.3%
4,CCCCCCCCCCCCCCCCCC1=NC(C)(C)CN1CCO,-55.7% (active)
5,O=C(Nc1ccc(Cl)cc1)Nc1ccc(Nc2nncc3ccccc23)cc1,-1.61% (active)
6,CCCCCCCC1(C)NC(=O)NC1=O (stereo not drawn),106%
7,CCOC(=O)c1c(C)c(C(=O)OCC)n(C)c1C,87.1%
8,COc1ccc(-c2cncn2-c2ccc(-c3nc4cc(OC)c(OC)c(OC)c4s3)cc2)cc1N,40%
9,CCc1[nH]nc(-c2ccc(OC)cc2)c1-c1ccccc1OCCN(CC)CC,85.8%
10,COc1ncc(-c2ccc3nccc(C#CCN4CCN(S(C)(=O)=O)CC4)c3c2)cc1NS(=O)(=O)c1ccc(F)cc1F,-21% (active)
11,COc1ccc2c(c1)C(=O)c1c-2c(OCCCN(C)C)nc2cc(Br)ccc12,21.1%
12,N#Cc1c(N)[nH]c(S)c1C#N,108%
13,Cc1ccc(NC(=O)Nc2ccc(-c3cccnc3)cc2N2CCC(CO)CC2)cc1,17.6%
14,CCCCCCCCCCCCCCCCN=C(CC(=O)O)C(=O)O,79.4%
15,COc1ccc(CCN2CCCN3C2=Nc2ccccc2S3(=O)=O)cc1,24.7%
16,Cc1nnc(Nc2ccc(NC(=O)Nc3ccc(Cl)cc3)cc2)c2ccccc12,9.76% (active)
17,C=C(C[C@](O)(C(=O)/C=C/c1ccc(Cl)cc1)C(=O)OC)c1ccccc1,62.9%

row,Compound,growth
1,O=C(/C=C/c1ccccc1Cl)c1ccc(O)cc1,55.1%
2,CC(=O)NC1(C(=O)O)CCCC1,109%
3,CCOC(=O)c1cc(-c2cccnc2)nc2c(Cl)cc(Cl)cc12,98.9%
4,CN1C(=O)/C(=C/c2nc(-c3cccc(F)c3)n3ccccc23)c2ccccc21,71.6%
5,O=C1C(=O)c2ccc(Br)cc2-c2cc(Br)ccc21,-31.4% (active)
6,ClC1=C(Cl)C(Cl)=C(Cl)C1=C/C=C/c1ccccc1,-23.5% (active)
7,O=C(CN1CCCCC1)Sc1nnc2sc3ccccc3n12,98.1%
8,CN1CCN(Cc2ccc(NC(=O)c3[nH]ncc3Nc3ccnc4ccnn34)cc2)CC1,45.5%
9,CC1=CC(=O)C(C(C)=Nc2ccccc2Cl)C(=O)O1 (stereo not drawn),101%
10,CSc1ncc2ncn(C3OC(CO)C(O)C3O)c2n1 (stereo not drawn),109%
11,COc1ccc2nc3cc(Cl)ccc3c(Nc3cc(C(C)C)c(O)cc3C)c2c1,18%
12,c1cnc2ccc3ncccc3c2c1,106%
13,O=C(Nc1ccc(Cl)cc1)Nc1ccc(Oc2nncc3ccccc23)cc1,3.99% (active)
14,CCCCCCCC/C=C/CCCCCCCC1=NC(C)(C)CN1CCO,-44.4% (active)
15,CN(CC(=O)N(Cc1ccc(C2CCCCC2)cc1)c1ccc(C(=O)O)cc1)S(=O)(=O)c1c(F)c(F)c(F)c(F)c1F,-15.9% (active)
16,CCN(CC)CCCNCCCNc1cc(OC)cc2cccnc12,75.6%

# System: SR leukemia
# Assay: as above
# Settings: 10 µM unless noted
row,Compound,growth
1,COc1ccc2c(c1)C(=O)c1c-2c(=O)n(CCCCCCC(=O)NO)c2ccccc12,5.2% (active)
2,CCCCCCCCCCCCCCCCCC1=NC(C)(C)CN1CCO,-42.7% (active)
3,O=C(Nc1ccc(Cl)cc1)Nc1ccc(Nc2nncc3ccccc23)cc1,17.5%
4,COc1cc(C2C=C(c3ccc(C)cc3)Nc3nc(SC)[nH]c(=O)c32)ccc1Oc1ccnc2cc(Cl)ccc12 (stereo not drawn),75.8%
5,C=C(C[C@@](O)(C(=O)Oc1ccccc1)C(=O)C1CCCCC1)c1ccccc1,103%
6,CCOC(=O)c1c(C)c(C(=O)OCC)n(C)c1C,87.8%
7,COc1ccc(-c2cncn2-c2ccc(-c3nc4cc(OC)c(OC)c(OC)c4s3)cc2)cc1N,43.4%
8,CCc1[nH]nc(-c2ccc(OC)cc2)c1-c1ccccc1OCCN(CC)CC,62.7%
9,COc1ccc2c(c1)C(=O)c1c-2c(OCCCN(C)C)nc2cc(Br)ccc12,-21.3% (active)
10,N#Cc1c(N)[nH]c(S)c1C#N,97.8%
11,CC(O)c1nc2c(c(=O)n(C)c(=O)n2C)n1C (stereo not drawn),125%
12,Cc1ccc(NC(=O)Nc2ccc(-c3cccnc3)cc2N2CCC(CO)CC2)cc1,17.1%
13,CCCCCCCCCCCCCCCCN=C(CC(=O)O)C(=O)O,65.6%
14,COc1ccc(CCN2CCCN3C2=Nc2ccccc2S3(=O)=O)cc1,24.5%
15,Cc1nnc(Nc2ccc(NC(=O)Nc3ccc(Cl)cc3)cc2)c2ccccc12,-3.51% (active)
16,CCCCCCCCCCSc1ncnc2nc[nH]c12,82.6%
17,C=C(C[C@](O)(C(=O)/C=C/c1ccc(Cl)cc1)C(=O)OC)c1ccccc1,23.3%
18,O=C(/C=C/c1ccccc1Cl)c1ccc(O)cc1,27.9%
19,CCOC(=O)c1cc(-c2cccnc2)nc2c(Cl)cc(Cl)cc12,117%
20,CN1C(=O)/C(=C/c2nc(-c3cccc(F)c3)n3ccccc23)c2ccccc21,60.5%
21,O=C1C(=O)c2ccc(Br)cc2-c2cc(Br)ccc21,4.99% (active)
22,CCN1CCN(c2cc(-c3cn[nH]c3-c3cc(C)cc(OC)c3)nc(-c3cccnc3)n2)CC1,7.69% (active)
23,ClC1=C(Cl)C(Cl)=C(Cl)C1=C/C=C/c1ccccc1,-43.2% (active)
24,O=C(CN1CCCCC1)Sc1nnc2sc3ccccc3n12,99.9%
25,CC1=CC(=O)C(C(C)=Nc2ccccc2Cl)C(=O)O1 (stereo not drawn),118%
26,COc1ccc2nc3cc(Cl)ccc3c(Nc3cc(C(C)C)c(O)cc3C)c2c1,16.9%
27,c1cnc2ccc3ncccc3c2c1,82%
28,O=C(Nc1ccc(Cl)cc1)Nc1ccc(Oc2nncc3ccccc23)cc1,2.64% (active)
29,CCCCCCCC/C=C/CCCCCCCC1=NC(C)(C)CN1CCO,-43.1% (active)
30,CN(CC(=O)N(Cc1ccc(C2CCCCC2)cc1)c1ccc(C(=O)O)cc1)S(=O)(=O)c1c(F)c(F)c(F)c(F)c1F,-22.1% (active)
